Screening results deposited in PubChem BioAssay by National Center for Advancing Translational Sciences (NCATS).
Many of the other results were omitted from the sample, so hits are more common in it than they were.
KDM5B inh: Primary screen for KDM5B Histone Demethylases FDH-coupled qHTS; Lysine-specific demethylase 5B (Homo sapiens), Q9UGL1; KDM5B demethylase, FDH-coupled NADH fluorescence (FDH is formaldehyde dehydrogenase); Potency, µM (top dose mostly 57.7 µM), usual class: inhibitors; actives 2.6% (n = 220,000); active = well fitted inhibition curve with a large enough effect; note: 0% is about no effect; nearly all actives have a fitted effect of over 70% in size
Target sequence (Q9UGL1 whole entry, looked up): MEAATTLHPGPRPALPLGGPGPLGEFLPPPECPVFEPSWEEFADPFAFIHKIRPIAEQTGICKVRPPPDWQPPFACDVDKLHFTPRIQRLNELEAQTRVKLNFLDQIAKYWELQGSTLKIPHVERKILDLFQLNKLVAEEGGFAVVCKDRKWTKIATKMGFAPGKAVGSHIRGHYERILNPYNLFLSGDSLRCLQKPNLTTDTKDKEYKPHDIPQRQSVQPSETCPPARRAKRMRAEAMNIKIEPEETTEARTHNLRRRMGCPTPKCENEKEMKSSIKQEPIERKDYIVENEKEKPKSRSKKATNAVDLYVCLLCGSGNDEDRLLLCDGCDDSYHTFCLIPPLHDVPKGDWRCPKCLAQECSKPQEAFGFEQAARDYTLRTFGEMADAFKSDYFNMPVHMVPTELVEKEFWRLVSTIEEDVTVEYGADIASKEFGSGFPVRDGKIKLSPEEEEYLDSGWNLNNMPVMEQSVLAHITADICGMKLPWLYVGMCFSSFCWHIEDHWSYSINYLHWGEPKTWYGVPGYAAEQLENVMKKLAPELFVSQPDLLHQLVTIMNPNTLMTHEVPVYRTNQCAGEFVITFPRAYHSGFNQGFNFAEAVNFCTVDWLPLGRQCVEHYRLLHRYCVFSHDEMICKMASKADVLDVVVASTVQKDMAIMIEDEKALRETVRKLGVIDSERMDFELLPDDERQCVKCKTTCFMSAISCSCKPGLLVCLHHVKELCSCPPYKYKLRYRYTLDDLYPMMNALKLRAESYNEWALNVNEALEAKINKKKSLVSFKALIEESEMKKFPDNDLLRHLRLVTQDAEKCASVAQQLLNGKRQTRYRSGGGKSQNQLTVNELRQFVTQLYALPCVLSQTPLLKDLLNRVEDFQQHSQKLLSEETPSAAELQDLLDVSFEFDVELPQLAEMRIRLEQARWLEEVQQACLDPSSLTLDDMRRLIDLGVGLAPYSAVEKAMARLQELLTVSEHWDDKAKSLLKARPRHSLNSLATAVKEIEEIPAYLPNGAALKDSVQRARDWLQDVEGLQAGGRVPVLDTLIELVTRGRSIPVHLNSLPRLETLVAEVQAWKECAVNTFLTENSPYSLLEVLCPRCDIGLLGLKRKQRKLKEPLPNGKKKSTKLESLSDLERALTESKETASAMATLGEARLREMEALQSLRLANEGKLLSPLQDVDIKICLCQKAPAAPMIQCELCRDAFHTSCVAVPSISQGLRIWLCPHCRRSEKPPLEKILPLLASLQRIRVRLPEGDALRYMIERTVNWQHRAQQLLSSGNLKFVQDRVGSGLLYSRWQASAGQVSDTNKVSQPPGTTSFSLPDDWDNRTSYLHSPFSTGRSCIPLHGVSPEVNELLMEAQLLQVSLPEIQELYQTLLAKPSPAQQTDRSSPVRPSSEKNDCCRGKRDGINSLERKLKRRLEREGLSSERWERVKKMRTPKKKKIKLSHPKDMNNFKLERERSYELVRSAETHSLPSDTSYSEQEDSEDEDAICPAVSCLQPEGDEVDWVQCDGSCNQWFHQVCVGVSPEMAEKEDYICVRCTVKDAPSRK
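Measured: NADH fluorescence change, 30 min, RT. System: KDM5BΔAP 200 nM final, H3K4me3 peptide, α-KG, Fe(II), ascorbate, NAD⁺ plus FDH, pH 7.5 HEPES. Compounds: titrated, 10 min pre-incubation with enzyme.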
* hit, by the source's call; i = inactive. Potency is the fitted concentration of half-maximal effect.

SMILES	KDM5B inh
COc1ccccc1NC(=O)c1ccc(-n2cccn2)cc1	i
CCC(NC(=O)C1CC1)c1ccc(C)cc1 (stereo not drawn)	i
COc1ccc(CNC(=O)c2noc(-c3ccc(C)cc3)n2)cc1	i
CCCCCCN1CCCC12Cc1ccccc1CNC2=O (stereo not drawn)	i
O=C(c1ccccc1)N1CC2(CCCCN2CC2CC2)Cc2ccccc21 (stereo not drawn)	i
Cc1ccc(CNC(=O)C2(CCO)CCN(Cc3ccccc3)C2)o1 (stereo not drawn)	i
Cc1cc(C)cc(Oc2nc(-c3ccncc3)nc3ccccc23)c1	i
O=C(c1cc(-c2ccc(F)cc2)n[nH]1)N1CCC(OCC2CC2)C1 (stereo not drawn)	i
CC1(C)CNC(=O)c2nc(C3CCCN(Cc4ccccc4)C3)[nH]c2C1 (stereo not drawn)	i
COCCN1CCC2(CCC1=O)CCN(C(=O)c1ccc(Cc3c(C)noc3C)o1)CC2	i
O=C(CSCCSCC(=O)c1ccccc1)c1ccccc1	i
Cc1cc(C(=O)NCC2CCCCC2)c2ccccc2n1	i
COc1ccc(NC(=O)CSc2nnc(-n3nc(C)cc3C)n2N)cc1Cl	i
O=C(NCCc1ccccc1)C1CN(S(=O)(=O)c2cccnc2)CC12CCCCC2 (stereo not drawn)	i
Cn1c(=O)n([C@H]2CCCN(S(=O)(=O)Cc3ccccc3)C2)c2ncccc21	i
Cc1cccc(C(=O)Oc2cccc(Br)c2)c1C	i
COC(=O)c1sc(NC(=O)[C@@H](NC(=O)c2ccccc2F)C(C)C)nc1C	i
CC1=CC(C)C(COC(=O)C[N+]2(C)CCOCC2)C(C)C1 (stereo not drawn)	i
COCCn1c(SC(C)C(=O)c2cc(C)ccc2C)nnc1-c1ccc(Cl)cc1 (stereo not drawn)	i
O=C(c1nnn2c1COC(c1ccccc1)C2)N1CCN(C(=O)c2cccc3[nH]ccc23)CC1 (stereo not drawn)	28µM*
O=C(O)/C=C/C(=O)c1ccc(F)cc1	i
c1cnc(N2CC[C@H](c3nnc(-c4ccncc4)o3)C2)nc1	32µM*
CC1=C[C@@H](CN(C)CCO)[C@H](C(C)C)C[C@H]1Cc1nnc(-c2ccccc2F)o1	i
CCN(CC)c1ccc(/C=N/NS(=O)(=O)c2ccccc2)cc1	i
CCN(CC)C(=O)C1Cn2cccc2C(=O)N1C (stereo not drawn)	i
SMILES	KDM5B inh
O=C(Cn1c(NCc2ccccc2)nc2ccccc21)N1CCOCC1	i
CN(C)S(=O)(=O)c1ccc(Cl)c(C(=O)Nc2cccc3cccnc23)c1	i
NC(=S)N/N=C1\CCCC\C1=C/c1ccco1	i
Cc1noc(C)c1S(=O)(=O)N1CCCC2(C1)Nc1cccnc1NC2=NC1CCCC1 (stereo not drawn)	22µM*
COC1CCCN(Cc2cn(-c3ccc(F)cc3)nc2-c2ccccc2Cl)C1 (stereo not drawn)	i
O/N=C/c1ccc(-n2cccn2)cc1	i
CCOc1ccccc1-c1nc(-c2nnn3c2COC(c2ccccc2Cl)C3)no1 (stereo not drawn)	28µM*
Cc1ccc(C)c(-c2cc(C(=O)O)c3ccccc3n2)c1	i
O=S(=O)(c1ccc(SCc2cc(Cl)c3c(c2)OCCO3)nc1)N1CCOCC1	i
COc1ccc(S(=O)(=O)Nc2ccc(CCc3nc4ccccc4n3C)cc2)cc1	i
COCCn1ccc2c(C3=CCOCC3)nc(-c3cccc(N[S+](C)(=O)[O-])c3)cc21	i
O=C(NC1CCCC1)c1cc(C2CC2)nc2onc(C3CCNCC3)c12	79µM*
O=[N+]([O-])c1cccc2nc(/C=C/c3cccc(C(F)(F)F)c3)ccc12	i
N#Cc1ccc(OCc2noc(-c3ccsc3)n2)cc1	i
COc1ncc(-c2nccc3c(=O)cc(N(C)c4ccccc4)oc23)cn1	i
Cc1cc2c(-c3cccc(OC(C)C)c3)nc(-c3c(C)noc3C)cc2[nH]1	16µM*
COc1cccc(C(=O)Nc2nonc2-c2ccc(OC(C)C)cc2)c1	i
CC(C)CNC(=O)c1coc(COc2ccc3c(c2)C(c2cccc(F)c2)N(C(=O)C2CC2)CC3)n1 (stereo not drawn)	i
CCOC(=O)c1cc(-c2ccc(S(=O)(=O)Nc3ccccc3CC)s2)on1	i
CC(C)(C)c1cc(C(=O)N2CCN(c3ncccn3)CC2)nn2cccc12	i
CC(C)c1nccn1CCCNC(=O)c1ccc(N2CCCC(CO)C2)nc1 (stereo not drawn)	i
O=C(/C=C/c1ccc(O)cc1)c1ccc(-c2ccccc2)cc1	i
Cn1c(C(=O)NCc2ccoc2)nc2nc(-c3ccccc3)c(Cl)cc21	35µM*
COc1cccc(C(CNC(=O)C2CCN(S(=O)(=O)c3ccc(C)c(C)c3)CC2)N(C)C)c1 (stereo not drawn)	i
O=C(CCc1c[nH]c2ccccc12)NCc1ccc(F)cc1	i
SMILES	KDM5B inh
O=C(/C=C/c1ccccc1OCc1cccnc1)c1ccc(N2CCOCC2)cc1	i
CCc1oc2ccccc2c1/C=C(/C#N)C(=O)NC1CC1	i
CCOC(=O)c1ccc(NC(=O)C2CC(=O)N(c3n[nH]c4ccccc34)C2)cc1 (stereo not drawn)	28µM*
CC(=O)Nc1ccc(NC(=O)c2cccc(CN3CCCC(C#N)C3)c2)cc1 (stereo not drawn)	i
Cc1ccc(CNC(=O)CSc2nnc3ccc(-c4ccc5c(c4)OCO5)nn23)cc1	i
CCNc1nc2c(c(=O)[nH]c(=O)n2C)n1CCOC	i
Cc1cc(C[C@@H]2COC[C@@H]2NC(=O)c2cnn3cc(CCO)cnc23)on1	28µM*
O=C(NCC1(c2ccccc2)CC1)c1n[nH]c(=O)c2ccccc12	i
CSc1nc(-c2ccccc2)c2ccccc2n1	i
O=C(CCc1ccccc1)N1CCNc2cnc(Nc3cccc(C(F)(F)F)c3)nc2C1	25µM*
CCCc1nnc(C[C@@H]2C[C@@H](C(C)C)[C@H](CNc3cccnc3)C=C2C)o1	10µM*
COc1ccccc1-c1cc2c(ccn2C)c(C(=O)NCC2CCOCC2)n1	i
O=C(NCc1nnc2ccc(-c3ccccc3)nn12)c1ccc(F)cc1Cl	28µM*
CC(C)(C)c1ccccc1NC(=O)c1ccc2ccccc2n1	i
COc1ccc(Cl)cc1NC(=O)Cn1c(N2CCCCC2)nc(C)c(C)c1=O	20µM*
N#Cc1nc(-c2cccc3ccccc23)oc1N1CCC(C(N)=O)CC1	i
COC(=O)c1ccc(C(=O)OC)c(NC(=O)COc2ccc(OC)cc2)c1	i
COC(=O)c1cnc(Nc2cccc(C(F)(F)F)c2)c([N+](=O)[O-])c1	i
COc1ccc(C(CNC(=O)c2ccc(Br)s2)N2CCCC2)cc1 (stereo not drawn)	i
CCN(CC)c1nc2c(c(=O)[nH]c(=O)n2C)n1CC(O)COc1ccc(C)cc1 (stereo not drawn)	i
Cn1c(=O)c2c(nc(SCC(=O)O)n2Cc2ccc(F)cc2Cl)n(C)c1=O	i
COC(=O)c1ccc(CNC(=O)c2cc(-c3ccc(C)cc3)nc3ccccc23)cc1	i
Cc1cccc(NC(=O)NCc2nc(-c3ccccc3)oc2C)c1C	i
O=C(Cn1cccc1-c1nc(-c2ccccc2)no1)NCc1ccccc1Cl	i
C=CCSC1=N/C(=C\C=C\c2ccccc2)C(=O)S1	i
CCC(C)C(=O)N(Cc1ccccn1)C1CC1 (stereo not drawn)	i
O=C(O)c1ccc2c(c1)n(Cc1ccccc1)c(=O)c1ccnn12	28µM*
COCCNC(=O)C1Cn2cccc2C(=O)N1Cc1ccccc1 (stereo not drawn)	i
N#Cc1cccnc1N1CCC(NC(=O)c2ccc3nccn3c2)CC1	i
O=Cc1cccn1-c1ccc(I)cc1	i
